Data as given in ChEMBL document CHEMBL4513146, “CO-ADD screening of Karazin Kharkiv National University (Ukraine) compounds”.
Results with a measured potency or affinity are listed apart.

Legend:
Klebsiella pneumoniae = conditions: Concentration 32 ug.mL-1;; ASSAY_TEST Inhibition of Bacterial Growth; detection method Absorption (OD600); MEDIA CAMHB; plate type 384well; NBS; CORNING #3640; time 18 hr
Candida albicans = conditions: Concentration 32 ug.mL-1; ASSAY_TEST Inhibition of Fungal Growth; detection method Absorption (OD530)
Cryptococcus neoformans = conditions: Concentration 32 ug.mL-1; ASSAY_TEST Inhibition of Fungal Growth; detection method Resazurin; Absorption (OD600-OD570); plate type 384well; NBS; CORNING #3640

SMILES | Inhibition (Klebsiella pneumoniae) | Inhibition (Candida albicans) | Inhibition (Cryptococcus neoformans)
COc1ccccc1CNC(=O)Cn1nc2c(N3CCSCC3)nccn2c1=O | 3.04% | 3.29% | -6.25%
Cc1cc2nn(CC(=O)Nc3ccccc3)c(=O)n2c(Nc2ccc(C)c(F)c2)n1 | 9.53% | 4.54% | -5.9%
O=S(=O)(c1ccc2nncn2c1)N(Cc1cccc(Cl)c1)c1ccccc1 | 4.69% | -1.59% | -11.03%
COc1cccc(Cn2nc3c(=O)n(-c4cccc(Cl)c4C)ccn3c2=O)c1 | -11.12% | 6.64% | -14.85%
CC(=O)c1ccc(NC(=O)Cn2nc3ccc(Sc4ccccc4)nn3c2=O)cc1 | -6.33% | 15.65% | -7.51%
O=C(Cn1nc2c(Oc3ccccc3)nccn2c1=O)Nc1ccc2c(c1)OCCO2 | 6.43% | 0.75% | -7.17%
Cc1ccc(Cl)cc1NC(=O)Cn1nc2c(SC3CCCCC3)nccn2c1=O | 10.4% | -0.14% | -28.24%
Cc1ccc(N(Cc2ccccc2F)S(=O)(=O)c2ccc3nncn3c2)cc1 | -0.06% | 0.13% | -11.13%
CCCCOc1ccc(-c2cc3c4nnc(SCC(=O)NCc5ccc(C)cc5)n4ccn3n2)cc1 | 3.76% | 12.04% | -14.64%
Cc1ccccc1Oc1nccn2c(=O)n(CC(=O)Nc3ccc(C(C)C)cc3)nc12 | 6.08% | 37.73% | -9.72%
O=C(Cn1nc2ccc(Sc3cccc(F)c3)nn2c1=O)NCc1ccc(C(F)(F)F)cc1 | 8.35% | 1.44% | -8.13%
COc1ccc(NC(=O)Cn2nc3nc(N4CCOCC4)ccn3c2=O)cc1F | 8.85% | 5.37% | -8.95%
CC(C)Cn1c(=O)c2sccc2n2c(=O)n(Cc3ccc(Br)cc3)nc12 | 4.98% | -2.24% | -27.05%
Cc1ccc(Oc2nccn3c(=O)n(CC(=O)Nc4ccc5c(c4)OCO5)nc23)cc1 | 3.22% | -1.46% | -8.87%
COc1ccccc1-n1ccn2c(SCC(=O)Nc3ccc(C)c(F)c3)nnc2c1=O | 8.02% | 2.55% | -5.32%
Cc1cc(C)c(NC(=O)Cn2nc3ccc(-c4ccc(C)c(C)c4)nn3c2=O)c(C)c1 | -8.22% | 0.76% | -13.99%
O=C(Cn1nc2c3cc(-c4ccc(Cl)cc4)nn3ccn2c1=O)Nc1ccc2c(c1)OCCO2 | 7.68% | -1.89% | -18.54%
COc1cccc(-n2ccn3c(SCC(=O)Nc4cc(Cl)ccc4OC)nnc3c2=O)c1 | 5.24% | 13.1% | -11.15%
CCOc1ccc(-c2nc(CSc3nc4ccccc4n4c(C)nnc34)c(C)o2)cc1 | 11.43% | 1.94% | -16.17%
Cc1ccc(-c2ccc3nn(Cc4nc(-c5ccc(Cl)cc5)no4)c(=O)n3n2)cc1 | 0.33% | 7.26% | -7.02%
COc1ccc(-c2cc3c4nnc(SCC(=O)Nc5cccc(C#N)c5)n4ccn3n2)cc1 | 2.25% | 13.14% | -16.67%
COc1ccc(NC(=O)CSc2nnc3c(=O)n(-c4ccccc4)ccn23)cc1 | 0.2% | 2.88% | -4.81%
CCOc1ccc(-n2ccn3c(SC(C)C(=O)Nc4ccc(OC)cc4)nnc3c2=O)cc1 (centres undefined) | 5.17% | 4.23% | -11.44%
CSc1ccc(CNC(=O)Cn2nc3c(Oc4cccc(C)c4C)nccn3c2=O)cc1 | 12.69% | 0.27% | -6.54%
CN(C(=O)Cn1nc2nc(Nc3ccc(F)cc3)ccn2c1=O)c1ccccc1 | 8.25% | 3.9% | -4.67%
CC(C)c1nnc2c(=O)n(CC(=O)Nc3ccc4c(c3)OCO4)c3ccccc3n12 | 6.48% | 6.2% | -25.4%
O=C(CSc1nnc2c(=O)n(Cc3ccc(F)cc3)ccn12)NC1CCCC1 | 8.75% | 5.19% | -22.84%
O=c1c2nn(Cc3cccc([N+](=O)[O-])c3)c(=O)n2ccn1-c1ccccc1 | 9.21% | 0.04% | -10.2%
